± gives the standard deviation of the averaged measurements. The full ranking holds about 25,000 sequences; the median of “ln(normalized median fluorescence intensity)” is about 10, and the highest 2% start at about 12. This excerpt belongs to a sample that is enriched for the highest values.
Test system: PfAP2-G AP2 domain (GST-tagged)
Assay: gcPBM binding intensity (ln(normalized median fluorescence intensity)); higher = stronger DNA binding
Summary of the method: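 The highest Masliner-normalised natural-log median intensity across replicate spots of either probe orientation is reported as binding intensity. GST-tagged P. falciparum DNA-binding domains expressed in E. coli were applied for 1 h to an Agilent 4 × 180k array of primer-extended double-stranded 36-bp intergenic genomic probes plus negative controls, and bound protein was detected with Alexa488 anti-GST antibody and scanned at 488 nm.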

Sequence | gcPBM binding intensity (ln)
CCATTTACAAAAAGGAGTACACAAATATATGTTTAA [XGTACX_site649] | 11.6 ± 0.93
TTTTTATTTATATGATACTTATATATATATATATAT [CACACA_negctrl_site462] | 10.2 ± 0.35
TAAAATGAAGGAATATGTACATAAATAAACATATAT [XGTACX_site6266] | 11.2 ± 0.63
TGCCTATGACATGAATGTACATTAAAATTAAATAAA [XGTACX_site7126] | 10.8 ± 0.52
TTTTTTTTAAAACTATGTACGTAAAAATTGTAGTTT [XGTACX_site2302] | 11.7 ± 0.91
TATACACATATATAAACACACAAAAAAAAAAAAAAA [CACACA_site7041] | 9.78 ± 0.53
TTTTTGTTTTTTTTGTGTACTTATCAAATATATATA [XGTACX_site7273] | 11.6 ± 0.83
TTTATTAAAACAAAATGTACACACATATAATTTAAT [XGTACX_site1637] | 11.2 ± 0.68
ATCTGACAAAAGTGTACACATATATATATATATATA [CACACA_site4814] | 11.7 ± 1.2
TAAAAATTAAAGTGTACACATATATATATATATATA [CACACA_site4781] | 11.6 ± 0.97
AAAAAATATACATATTGTACATTTTTTATTAACACA [XGTACX_site6415] | 10.8 ± 0.49
ATAATAAATTCTACGCGTACAAAACCATGAACATTA [XGTACX_site7505] | 11.7 ± 1.1
ATATATATAATTTAAAGTACATATTTAAGAATGAAA [XGTACX_site2238] | 11.1 ± 0.67
TATATATACATACGTACACACAAATATTAAAATATA [CACACA_site1951] | 11.5 ± 1.1
AAAGATAAAATATTATGTACATATATATATATATAT [XGTACX_site5079] | 11.1 ± 0.56
TATAGGTAAATGGACACACACATATTTATATTTATA [CACACA_site7683] | 10.9 ± 0.58
TTAATATATTATATTTGTACATATATATATATACAA [XGTACX_site4798] | 10.9 ± 0.62
ATATATTAAAACCTAGTGCATTTGTACATATTTCAA | 11 ± 0.52
TATTTGTGTATTTTTACACACATTAATATATTTATA [CACACA_site7562] | 9.9 ± 0.2
GTTATTCTTAATTTTTGTACACATTTTTATATTATT [XGTACX_site7227] | 11.4 ± 0.7
ATTAAATACATTAACACACACACAAATAAATACATA [CACACA_site5583] | 10.2 ± 0.25
GAAAAAAAAAAAAGGGGTACATTTATTTTATCAATA [XGTACX_site8331] | 11.5 ± 1
TTTTTTTTTTTGTTCACACATATACTTTTATTTTGG [CACACA_site4250] | 10.2 ± 0.23
CAGTATTACATGAGGACACACACAAAAAAAATATAT [CACACA_site8156] | 11.3 ± 0.86

Sequence | gcPBM binding intensity (ln)
TTTTTTATTTTTTGTTATATTTATAATAATTTATGA [XGTACX_negctrl_site260] | 9.58 ± 0.071
AAATTAATGTATATGTGAAGCAAGGGATGCGGCAGA [CACACA_negctrl_site406] | 10.2 ± 0.12
ATATATATATATGTGTGTACTTATTTATTTATTTGT [XGTACX_site549] | 11.5 ± 1
TTATGTACAATTTCTTCTTTCTTTTTTCCTAAAGAC [CACACA_negctrl_site1193] | 11.1 ± 0.57
AAATTTTAAATAGTATGTACGTATGAAATATATATG [XGTACX_site7511] | 11.4 ± 0.79
GCTAGTTTTTTTTGGCGTACAGTACCGGTTTACTTT [XGTACX_site2606] | 11.6 ± 1
TGTTCTAATATTTGTTGTACATTTACATTTCTCTCT [XGTACX_site2585] | 11.1 ± 0.56
TATAAATACATACGTACACACAAATATTAAAATATA [CACACA_site5129] | 11.5 ± 0.87
AATATGTAATAGTGTACACATATATCTGTATTTATG [CACACA_site4252] | 11.6 ± 0.91
TTTGAACTTTTATATACACACATTATTATAGTATAG [CACACA_site6851] | 10.04 ± 0.071
ACAAGTTAAAATATTACACACATATAAATATATATA [CACACA_site3132] | 9.84 ± 0.099
AAAAAAATAAAATATATATATATATATATATATATA [GTGCAC_negctrl_site706] | 9.96 ± 0.89
CATCTAAATTGTAGTTGTACACCTTAATCTTATTAC [XGTACX_site7547] | 11.7 ± 0.83
ATTTTTCTAAAATACTGTACAAAGGTGCATAAAAAG [XGTACX_site4425] | 11 ± 0.64
AGTTTTATATTTCTGAGTACTTATGAATCTAGCTCG [XGTACX_site4330] | 11.2 ± 0.72
TATATCTGTTTATATTGTACACATATATATATATAT [XGTACX_site714] | 11.4 ± 0.93
AAAAAAAAAAAAAAAGTACACACTTTTGCGTACATG [CACACA_site3097] | 12.3 ± 1.4
AACATATTAATGTACACACACCCACGCACAAACAAA [CACACA_site7320] | 11.5 ± 0.91
AGATAAAAAAAGTACACACACACATATATATATATA [CACACA_site3072] | 11.6 ± 0.93
AAATAATTAAAAAAAAGTACACATGTGACTACATAT [XGTACX_site8767] | 11.4 ± 0.71
AAAAAATAATTGAAGTGTACGTACAATGATTTTACT [XGTACX_site7663] | 11.8 ± 1.1
TCTTCATTTTTATGTGCATGTAAAATTTTTTTTTTT [TGCATGCA_site963] | 10.2 ± 0.19
ATTTTAAATATTTGTGGTACCCCTTTTTTGTAACAA [XGTACX_site5590] | 11.8 ± 1.1

From the supplement of paper PMC11417369
